Screen size: about 2,400 compounds; about 750 (31%) were called active. The list shows a part of the results. A number with no mark means an inactive call.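 How the source made its calls: active means median signal gain over dofetilide-blocked control wells reaching their mean plus 3 SD, so readout 1 at least 0; inactive means the rest.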
The compounds below were run against Voltage-gated inwardly rectifying potassium channel KCNH2 (Homo sapiens) (UniProt Q12809) (assay: modulators restoring hERG flux under dofetilide – cell-based, thallium flux, duplicate retest, dofetilide IC70, confirmation (AID 1835)). Details: hERG cell line, FluxOR thallium flux, dofetilide-blocked; at 10 µM; stronger effect = higher value.
Chain of Voltage-gated inwardly rectifying potassium channel KCNH2 (Homo sapiens) (Q12809 whole entry, looked up): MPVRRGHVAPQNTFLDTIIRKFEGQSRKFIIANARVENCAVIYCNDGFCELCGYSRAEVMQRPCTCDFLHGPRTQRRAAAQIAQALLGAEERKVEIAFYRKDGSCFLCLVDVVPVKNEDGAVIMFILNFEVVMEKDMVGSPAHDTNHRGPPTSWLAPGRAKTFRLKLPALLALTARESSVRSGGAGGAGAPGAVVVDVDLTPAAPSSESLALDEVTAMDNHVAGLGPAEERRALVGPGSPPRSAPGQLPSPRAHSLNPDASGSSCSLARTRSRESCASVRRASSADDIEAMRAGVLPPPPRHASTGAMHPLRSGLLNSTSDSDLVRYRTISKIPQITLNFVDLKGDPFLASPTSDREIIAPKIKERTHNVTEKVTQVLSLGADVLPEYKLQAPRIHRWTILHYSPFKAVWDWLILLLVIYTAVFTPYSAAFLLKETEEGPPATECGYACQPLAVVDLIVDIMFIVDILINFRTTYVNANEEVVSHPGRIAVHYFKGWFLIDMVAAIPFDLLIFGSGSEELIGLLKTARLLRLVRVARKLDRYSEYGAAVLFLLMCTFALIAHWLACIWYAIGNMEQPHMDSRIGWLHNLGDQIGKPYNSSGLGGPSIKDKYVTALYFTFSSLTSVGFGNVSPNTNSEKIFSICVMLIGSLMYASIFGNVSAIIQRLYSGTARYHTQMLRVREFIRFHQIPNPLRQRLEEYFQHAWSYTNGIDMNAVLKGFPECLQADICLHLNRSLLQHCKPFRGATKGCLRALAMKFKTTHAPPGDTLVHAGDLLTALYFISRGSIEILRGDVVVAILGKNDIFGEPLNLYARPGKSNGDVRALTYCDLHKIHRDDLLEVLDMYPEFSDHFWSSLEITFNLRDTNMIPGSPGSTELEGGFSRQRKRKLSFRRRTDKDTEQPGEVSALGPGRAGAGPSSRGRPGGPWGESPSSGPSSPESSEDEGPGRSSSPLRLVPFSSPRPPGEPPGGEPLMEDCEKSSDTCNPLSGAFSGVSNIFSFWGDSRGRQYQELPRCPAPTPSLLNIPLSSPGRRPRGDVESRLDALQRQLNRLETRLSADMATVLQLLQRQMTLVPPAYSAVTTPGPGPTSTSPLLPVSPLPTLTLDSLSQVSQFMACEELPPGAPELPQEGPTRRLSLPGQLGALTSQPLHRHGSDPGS

Question: Which activity increase over dofetilide control, less the hit threshold does the source give for `O=S(=O)(Nc1cccc(-n2cnnn2)c1)c1ccc(Cl)nc1` here?
Answer: -11%

Question: How did the activity increase over dofetilide control, less the hit threshold turn out when `COc1cc(C(=O)NCc2ccc(-c3nc4ccccc4o3)cc2)cc(OC)c1OC` was run?
Answer: -12%

Question: `C/C(=N\N1CCN(C2c3ccccc3-c3ccccc32)CC1)c1ccncc1` was tested. Which activity increase over dofetilide control, less the hit threshold did it give?
Answer: -18%

Question: How did the activity increase over dofetilide control, less the hit threshold turn out when `COc1ccc(C(=O)CC(=O)C(=O)Nc2ccc(C)c(Cl)c2)cc1` was run?
Answer: 0%

Question: Which activity increase over dofetilide control, less the hit threshold does the source give for `COC(=O)Cn1c(=NC(=O)c2sc3ccccc3c2Cl)sc2cc(S(N)(=O)=O)ccc21` here?
Answer: -2%

Question: Which activity increase over dofetilide control, less the hit threshold does the source give for `Cn1nnnc1Sc1ncnc2scc(-c3ccc(F)cc3)c12` here?
Answer: -12%

Question: With `CC(O)C(NS(=O)(=O)c1ccc(Cl)cc1)C(=O)OCc1cc([N+](=O)[O-])cc2c1OCOC2` (stereo not drawn) as the compound, how does the activity increase over dofetilide control, less the hit threshold read?
Answer: -12%

Question: How did the activity increase over dofetilide control, less the hit threshold turn out when `O=C(NC(=S)Nc1ccc(N2CCCCC2)c(Cl)c1)c1cccs1` was run?
Answer: 23% (active)

Question: Which activity increase over dofetilide control, less the hit threshold does the source give for `Cc1cccc(OCC(=O)NCc2nc(-c3ccccc3)no2)c1` here?
Answer: -13%

Question: `COc1ccccc1Nc1nnc(SCC(=O)Nc2nc(-c3ccc(F)cc3)cs2)s1` was tested. Which activity increase over dofetilide control, less the hit threshold did it give?
Answer: -24%

Question: `CCN1C(=O)[C@H]2[C@@H](c3ccc(-c4ccc(OC)cc4)cc3)N[C@@](C)(C(=O)OC)[C@H]2C1=O` was tested. Which activity increase over dofetilide control, less the hit threshold did it give?
Answer: -4%

Question: `CCOC(=O)c1c(-c2ccccc2)csc1NC(=S)NC` was tested. Which activity increase over dofetilide control, less the hit threshold did it give?
Answer: 7% (active)

Question: How did the activity increase over dofetilide control, less the hit threshold turn out when `CN(Cc1cccc(C(F)(F)F)c1)Cc1nc(-c2cnccn2)no1` was run?
Answer: -8%

Question: With `COc1ccc(NC(=O)COC(=O)c2c(C)noc2C)c(OC)c1` as the compound, how does the activity increase over dofetilide control, less the hit threshold read?
Answer: -2%

Question: With `CN1CCN(c2nnc(-c3cccs3)c3ccccc23)CC1` as the compound, how does the activity increase over dofetilide control, less the hit threshold read?
Answer: -13%

Question: `Cc1cc(OCC(=O)Nc2cc(S(=O)(=O)N3CCOCC3)ccc2N2CCCC2)ccc1C(C)C` was tested. Which activity increase over dofetilide control, less the hit threshold did it give?
Answer: -7%

Question: How did the activity increase over dofetilide control, less the hit threshold turn out when `Cc1ccc(C(=O)NNC(=S)NC(=O)c2ccccc2)cc1` was run?
Answer: -40%

Question: With `O=C(Nc1nnc(-c2ccc3c(c2)CCCC3)o1)C1COc2ccccc2O1` (stereo not drawn) as the compound, how does the activity increase over dofetilide control, less the hit threshold read?
Answer: -12%

Question: For `CCN(CC(=O)NCc1ccc(Cl)cc1)C(=O)CCOc1ccc(C)cc1`, which activity increase over dofetilide control, less the hit threshold is on record?
Answer: -14%

Question: `O=C(CSc1ccccc1)N1CCN(S(=O)(=O)c2cccs2)CC1` was tested. Which activity increase over dofetilide control, less the hit threshold did it give?
Answer: -10%

Question: With `CSC(=S)N/N=C/c1ccc(Br)cc1` as the compound, how does the activity increase over dofetilide control, less the hit threshold read?
Answer: 46% (active)

Question: Which activity increase over dofetilide control, less the hit threshold does the source give for `Cc1cc(Cl)c(S(=O)(=O)N2CCSCC2)cc1OCC(=O)NC1CCCCC1` here?
Answer: -8%

Question: With `Nc1ccc2oc(-c3ccccc3Cl)cc(=O)c2c1O` as the compound, how does the activity increase over dofetilide control, less the hit threshold read?
Answer: -3%

Question: `S=c1nn[nH]n1C12CC3CC(CC(C3)C1)C2` was tested. Which activity increase over dofetilide control, less the hit threshold did it give?
Answer: 27% (active)

Question: `O=c1c2cc(Cl)ccc2[nH]c(=S)n1Cc1cccs1` was tested. Which activity increase over dofetilide control, less the hit threshold did it give?
Answer: -8%

Question: How did the activity increase over dofetilide control, less the hit threshold turn out when `Cc1nn(-c2ccccc2)c(Cl)c1/C=C1\SC(=S)NC1=O` was run?
Answer: 51% (active)

Question: For `COc1cc(Cl)cc(C(c2c(C(=O)O)[nH]c3ccccc23)c2c(C(=O)O)[nH]c3ccccc23)c1O`, which activity increase over dofetilide control, less the hit threshold is on record?
Answer: -20%

Question: How did the activity increase over dofetilide control, less the hit threshold turn out when `Cc1nn(C)cc1C(=O)Nc1ccc2c(c1)OCCO2` was run?
Answer: -8%

Question: For `CS(=O)(=O)N(Cc1ccccc1)c1ccc(C(=O)Nc2ccc(C(N)=O)cc2)cc1`, which activity increase over dofetilide control, less the hit threshold is on record?
Answer: 82% (active)

Question: Which activity increase over dofetilide control, less the hit threshold does the source give for `Cc1ccc(C(C)NC(=O)c2ccc3c(c2)OCO3)cc1C` (stereo not drawn) here?
Answer: 0%

Question: How did the activity increase over dofetilide control, less the hit threshold turn out when `CCCCC1(O)CC(C(F)(F)F)=NN1C(=O)COc1ccccc1` (stereo not drawn) was run?
Answer: 4% (active)

Question: With `CCOc1ccc(/C=C2\CCc3ccccc3C2=O)cc1` as the compound, how does the activity increase over dofetilide control, less the hit threshold read?
Answer: -13%

Question: For `O=c1c2cc(Br)ccc2nc(-c2cccc(Cl)c2)n1O`, which activity increase over dofetilide control, less the hit threshold is on record?
Answer: 102% (active)

Question: With `O=C(O)c1cc(-c2cccc([N+](=O)[O-])c2)n[nH]1` as the compound, how does the activity increase over dofetilide control, less the hit threshold read?
Answer: -14%

Question: `COC(=O)CCn1[nH]c(=O)c2ccccc2c1=O` was tested. Which activity increase over dofetilide control, less the hit threshold did it give?
Answer: -2%

Question: For `Cc1nc(-c2ccccc2)cn(O)c1=O`, which activity increase over dofetilide control, less the hit threshold is on record?
Answer: 16% (active)

Question: With `CC(C)CC(=O)Nc1ccc2c3c(cccc13)CC2` as the compound, how does the activity increase over dofetilide control, less the hit threshold read?
Answer: -3%

Question: How did the activity increase over dofetilide control, less the hit threshold turn out when `Cc1ccc(N=C2NC(=O)/C(=C/c3cccs3)S2)cc1C` was run?
Answer: 0%

Question: Which activity increase over dofetilide control, less the hit threshold does the source give for `Clc1cccc(-c2ccc(C=Nc3ccc(N4CCOCC4)cc3)o2)c1Cl` here?
Answer: -12%

Question: How did the activity increase over dofetilide control, less the hit threshold turn out when `Oc1c(Br)cc(Br)cc1C=Nc1ccc2c(c1)OCCO2` was run?
Answer: -12%

Question: `CCOC(=O)Cc1csc(NC(=S)NC(=O)c2ccccc2Br)n1` was tested. Which activity increase over dofetilide control, less the hit threshold did it give?
Answer: 22% (active)

Question: Which activity increase over dofetilide control, less the hit threshold does the source give for `O=C(O)Cc1sc(-c2ccc(Cl)cc2)nc1-c1ccccc1` here?
Answer: -10%

Question: Which activity increase over dofetilide control, less the hit threshold does the source give for `Cc1cccc(C(=O)CC(=O)c2cc(Cl)ccc2O)c1` here?
Answer: -7%

Question: With `Cc1[nH]n2c(=O)cc(C(C)C)nc2c1-c1ccccc1` as the compound, how does the activity increase over dofetilide control, less the hit threshold read?
Answer: -6%

Question: How did the activity increase over dofetilide control, less the hit threshold turn out when `CC(C)(C)c1cc(CCC(=O)NCc2ccncc2)cc(C(C)(C)C)c1O` was run?
Answer: -11%

Question: How did the activity increase over dofetilide control, less the hit threshold turn out when `S=c1nc[nH]c2c1sc1nc(N3CCOCC3)c3c(c12)CCCC3` was run?
Answer: 58% (active)

Question: How did the activity increase over dofetilide control, less the hit threshold turn out when `NC(=O)c1nsc(C(=O)N(CC(=O)NCc2ccccc2)c2ccc(F)cc2)c1N` was run?
Answer: -22%

Question: Which activity increase over dofetilide control, less the hit threshold does the source give for `CCc1nnc(NC(=O)C2CCCCN2S(=O)(=O)c2ccccc2)s1` (stereo not drawn) here?
Answer: -16%

Question: Which activity increase over dofetilide control, less the hit threshold does the source give for `CCCCCN(C(=O)CCC(=O)OCC(=O)N(C)C1CCCCC1)c1c(N)n(CCCC)c(=O)[nH]c1=O` here?
Answer: -12%

Question: With `CCC1Nc2ncnc(N3CCOCC3)c2N(Cc2ccc(C)cc2)C1=O` (stereo not drawn) as the compound, how does the activity increase over dofetilide control, less the hit threshold read?
Answer: -16%

Question: `COc1ccc(S(=O)(=O)Nc2cccc(-n3cnnn3)c2)cc1` was tested. Which activity increase over dofetilide control, less the hit threshold did it give?
Answer: -20%

Question: With `COc1ccc(S(=O)(=O)N2CCCC(C(=O)Nc3ccc(OC)c(OC)c3)C2)cc1` (stereo not drawn) as the compound, how does the activity increase over dofetilide control, less the hit threshold read?
Answer: -22%

Question: With `COc1ccc(-c2cc(C(=O)Nc3ccccc3SC)no2)cc1` as the compound, how does the activity increase over dofetilide control, less the hit threshold read?
Answer: -2%

Question: `COC(=O)Cn1c(=O)c(=O)n(CC(=O)OC)c2ccccc21` was tested. Which activity increase over dofetilide control, less the hit threshold did it give?
Answer: -15%

Question: Which activity increase over dofetilide control, less the hit threshold does the source give for `CC(C)c1ccc(/C=N/n2c(COc3ccccc3)n[nH]c2=S)cc1` here?
Answer: 3% (active)

Question: With `CC(=O)Nc1ccccc1C(=O)C(=O)Nc1ccccc1` as the compound, how does the activity increase over dofetilide control, less the hit threshold read?
Answer: -23%

Question: For `COc1ccc(-n2nc(C)cc2Nc2ccccc2C(=O)O)cc1`, which activity increase over dofetilide control, less the hit threshold is on record?
Answer: 31% (active)

Question: For `Cc1ccc(/C(O)=C/C(=O)C(=O)NC23CC4CC(CC(C4)C2)C3)cc1`, which activity increase over dofetilide control, less the hit threshold is on record?
Answer: 10% (active)

Question: For `CN1N=C(C(=O)N2CCc3c([nH]c4ccccc34)C2c2c(F)cccc2Cl)CCC1=O` (stereo not drawn), which activity increase over dofetilide control, less the hit threshold is on record?
Answer: -13%

Question: For `CCOc1ccc(NC(=O)CSc2nc3nc(C)cc(C)n3n2)cc1`, which activity increase over dofetilide control, less the hit threshold is on record?
Answer: -8%

Question: For `O=C(NC(=S)Nc1ccc(N2CCOCC2)c(Cl)c1)c1sc2ccccc2c1Cl`, which activity increase over dofetilide control, less the hit threshold is on record?
Answer: 15% (active)

Question: With `CN(NC1OC(=O)c2ccccc21)c1ccccc1[N+](=O)[O-]` (stereo not drawn) as the compound, how does the activity increase over dofetilide control, less the hit threshold read?
Answer: -4%

Question: Which activity increase over dofetilide control, less the hit threshold does the source give for `COc1cccc(CN=c2c([N+](=O)[O-])nn(-c3ccccc3C)n2O)c1` here?
Answer: -15%

Question: `CC(C)(C)OC(=O)N1CCC2(CC1)Oc1ccc(Cl)cc1C(=O)C21CC(c2ccc(Cl)cc2)=NO1` (stereo not drawn) was tested. Which activity increase over dofetilide control, less the hit threshold did it give?
Answer: -19%

Question: With `CCCOc1ccc(CN(CCC#N)C(=S)NC(=O)c2ccccc2)cc1` as the compound, how does the activity increase over dofetilide control, less the hit threshold read?
Answer: 9% (active)

Question: `CCCCCOc1ccc(C2C(C(C)=O)=C(C)Nc3ncnn32)cc1OC` (stereo not drawn) was tested. Which activity increase over dofetilide control, less the hit threshold did it give?
Answer: -11%

Question: For `Cc1cccc(C(=O)NC(=S)N(C)C2CCCCC2)c1`, which activity increase over dofetilide control, less the hit threshold is on record?
Answer: 21% (active)

Question: For `CCc1nnc(NC(=O)c2cccc(C(=O)Nc3nnc(CC)s3)n2)s1`, which activity increase over dofetilide control, less the hit threshold is on record?
Answer: -10%

Question: With `S=c1[nH]c(-c2ccc(Cl)cc2)cs1` as the compound, how does the activity increase over dofetilide control, less the hit threshold read?
Answer: 136% (active)

Question: Which activity increase over dofetilide control, less the hit threshold does the source give for `O=C(NC(=S)NCCC1=CCCCC1)c1ccco1` here?
Answer: 50% (active)

Question: `COc1ccc(CCn2c(S)nc3ccccc3c2=O)cc1` was tested. Which activity increase over dofetilide control, less the hit threshold did it give?
Answer: 6% (active)

Question: For `CC(C)C(=O)Nc1cccc(C(=O)Nc2ccccc2C(=O)O)c1`, which activity increase over dofetilide control, less the hit threshold is on record?
Answer: -7%

Question: `Cc1ccc(-c2cccc(C3CC=CC4C3C(=O)N(Cc3ccccc3)C4c3ccc4ccccc4c3)c2)cc1` (stereo not drawn) was tested. Which activity increase over dofetilide control, less the hit threshold did it give?
Answer: -1%

— PubChem BioAssay AID1835 (Johns Hopkins Ion Channel Center, 2009)
